Experimental data taken from ChEMBL document CHEMBL3988442, “University of Dundee, Small-Polar-MMV Screening Library” (2021).

Assays:
[1] = biological target: T1, Aspartate--tRNA(Asp/Asn) ligase (Mycobacterium tuberculosis (strain ATCC 25618 / H37Rv)) (UniProt P9WFW3); test: Assay for Asp RNA synthetase-1 from Mycobacterium tuberculosis; format: functional; set-up: scale not given: direction of the effect not stated beside the values; conditions: 30 µM; note: in the data most compounds retested in dose-response had high values
T1 sequence (whole entry): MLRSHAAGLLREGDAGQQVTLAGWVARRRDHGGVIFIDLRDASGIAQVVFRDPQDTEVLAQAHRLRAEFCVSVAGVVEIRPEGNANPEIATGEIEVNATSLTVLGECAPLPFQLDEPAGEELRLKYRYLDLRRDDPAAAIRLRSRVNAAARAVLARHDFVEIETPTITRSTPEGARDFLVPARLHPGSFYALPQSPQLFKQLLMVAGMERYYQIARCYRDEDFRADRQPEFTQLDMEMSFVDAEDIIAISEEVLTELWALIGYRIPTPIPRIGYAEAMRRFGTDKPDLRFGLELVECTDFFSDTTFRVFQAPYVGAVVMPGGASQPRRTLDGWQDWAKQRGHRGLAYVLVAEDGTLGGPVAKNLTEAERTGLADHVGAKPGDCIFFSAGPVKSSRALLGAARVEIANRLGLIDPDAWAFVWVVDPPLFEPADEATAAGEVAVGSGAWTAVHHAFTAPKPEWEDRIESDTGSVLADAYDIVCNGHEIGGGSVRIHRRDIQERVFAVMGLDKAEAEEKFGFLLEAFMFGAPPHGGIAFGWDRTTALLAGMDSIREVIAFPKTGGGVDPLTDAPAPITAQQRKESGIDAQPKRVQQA

[2] = biological target: Shiga toxin 2 (Escherichia coli O157:H7) (UniProt P09385+P09386); test: E. coli 0.157:H7 Shiga Toxin SOP - stx2 screening assay; format: functional; set-up: scale not given: direction of the effect not stated beside the values; conditions: 30 µM

Row | Compound | Percent Effect [1] [%] | Percent Effect [2] [%]
1 | CN1CCN(Cc2cccnc2)C2(CCN(c3ncc(F)cn3)C2)C1=O (centres undefined) | 4.87 | -19.6
2 | Cc1nc(C)n(CC2CCCN2Cc2nc(N)c3ccccc3n2)n1 (centres undefined) | -1.84 | -29.4
3 | COc1cccc(CCNS(=O)(=O)c2ccc(NC(C)=O)cc2)c1 | -1.32 | -9.96
4 | O=C(NCCCn1ccnc1)N1CCN(c2cccs2)CC1 | -0.0463 | -102
5 | CCc1noc(C2CCCCN2C(=O)c2nnc3ccccc3n2)n1 (centres undefined) | 1.83 | -8.75
6 | Cc1cc(CN2CCN(CCOc3cccc(C#N)c3)CC2)no1 | 2.73 | 20.5
7 | CCOc1cc(C)ccc1NC(=O)N(C)Cc1cnn(C)c1 | 4.37 | 24
8 | CN(C)C(=O)CN1CCCC2(CCN(c3ccsc3)C2=O)C1 (centres undefined) | 2.4 | -21.7
9 | Cc1ccn(-c2ccc(C(=O)N3CCCC(n4ccnc4)C3)cc2)n1 (centres undefined) | 3.8 | -14.7
10 | NC(=O)C1CCN(Cn2nc(-c3ccc(F)cc3)oc2=O)CC1 | 4.96 | -69.6
11 | CCOc1ccnc(N2CCN(C(=O)c3cn[nH]c3CC)CC2)n1 | -1.77 | 5.02
12 | CCN(Cc1cccc(Cl)c1)Cn1nc(C)c2c(C)onc2c1=O | -2.62 | 21.7
